Data on 40 compounds can be found in PubChem BioAssay (NCATS).

Results filed as inconclusive are left out. Entries that show only a call come without a potency. Active and inactive are the calls of the source. Calls follow the shape of the dose curve; as a rule, active = well fitted inhibition curve with a large enough effect; inconclusive = small, poorly fitted or top-dose-only effect; inactive = no such curve, though single readings can be large or run the other way.
Potency is read from the fitted curve at half-maximal effect.

This assay in a line: P-glycoprotein substrates identified in KB-3-1 adenocarcinoma cell line, qHTS therapeutic library screen (AID 1346986). Also: nearly all actives have a fitted effect of over 60% in size.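 Also: potency is for cytotoxicity meaning loss of cell viability.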 Conditions: KB-3-1 parental cells viability, CellTiter-Glo, 72 h; series mostly up to 44.5 µM. On the procedure:
The ATP-binding cassette transporters P-glycoprotein (P-gp) is known to limit brain penetration of many chemotherapy drugs. […] We used the CellTiter-Glo viability assay to test library compounds against the parental KB-3-1 human cervical adenocarcinoma cell line and the colchicine-selected sub-line KB-8-5-11 that over-expresses P-gp. KB-8-5-11 cells were also tested in the presence of a P-gp inhibitor (tariquidar) to assess reversability of transporter-mediated resistance. Of the tested compounds, a total of 90 P-gp substrates were identified including 55 newly identified P-gp substrates. Substrates were confirmed using an orthogonal killing assay against HEK-293 cells transfected with P-gp. As exemplars, we confirmed that AT7159 (cyclin-dependent kinase inhibitor); AT9283, (Janus kinase 2/3 inhibitor); ispinesib (kinesin spindle protein inhibitor); gedatolisib (PKI-587, phosphoinositide 3-kinase/mammalian target of rampamycin inhibitor); GSK-690693 (AKT inhibitor); and KW-2478 (heat shock protein 90 inhibitor) were substrates , and direct ATPase stimulation was assessed. ABCG2 was also found to confer high levels of resistance to AT9283, GSK-690693 and gedatolisib, while ispinesib, AT7519 and KW-2478 were weaker substrates.
The HeLa derivative cell line, KB-3-1, and its colchicine-selected, P-gp-overexpressing subline, KB-8-5-11 were maintained in DMEM with 10% FCS and Pen/Strep with glutamine at 37 degree C in 5% CO2. For KB-8-5-11 cells, colchicine was added to the medium at a concentration of 100 ng/mL. HEK-293 cells transfected with empty vector (pcDNA) or vector containing human ABCB1 (MDR-19) or ABCG2 (R-5) have been described previously (Robey, Lin, Qiu, Chan & Bates, 2011) and were maintained in EMEM supplemented with 10% FCS, Pen/Strep and glutamine with 2 mg/ml G418 to select for the expression of the transporter. Cultures were confirmed to be free of mycoplasma infection using the MycoAlert Mycoplasma Detection Kit (Lonza, Walkersville, MD). For the screen, assay medium was identical to culture medium except for KB-8-5-11 where colchicine was excluded from the medium.
All cell lines were plated into 1536-well plates at 500 cells/well in 5 uL media. Compounds were then pinned in dose-response using a 1536-head pin tool (Kalypsis, San Diego, CA) and plates were incubated at 37 degree C in 5% CO2 for an additional 72 h. CellTiter-Glo reagent (Promega) was dispensed into the wells, incubated for 5 min and luminescence was read on a ViewLux instrument (Perkin-Elmer). Cytotoxic compounds were defined as those that yielded a curve class of -1.1, -1.2, -2.1, -2.2, -2.3, or -2.4, a maximum response of >50% and an AC50 of < 10 uM. Cherry-picked hits from screening analysis were tested with both the KB pair of cell lines, and the pcDNA (empty vector control) and MDR-19 (P-gp overexpressing) pair were tested, in the absence and presence of tariquidar.
On to `C=C(C)C(=O)O[C@H]1[C@H]2C(=C)C(=O)O[C@@H]2/C=C(\CO)CC/C=C(/C=O)[C@@H]1O`, for which the Potency result was “inactive”.

`CC1(C)CC[C@]23CO[C@@]4(CCC5[C@@]6(C)CC[C@H](O[C@@H]7OC[C@H](O[C@@H]8O[C@H](CO)[C@@H](O)[C@H](O)[C@H]8O[C@@H]8OC[C@@H](O)[C@H](O)[C@H]8O)[C@H](O)[C@H]7O)[C@@](C)(CO)C6CC[C@@]5(C)[C@]4(C)CC2=O)[C@@H]3C1` (stereo not given in full): the outcome was “inactive [at 9.29 µM]”.

Consider `C=C1C(=O)O[C@@H]2[C@H]1CCC(C)=C(CCC(=O)O)[C@@]2(C)O`, for which the Potency result is “inactive”.

For `C=C1CC[C@@H](O)[C@]2(C)CC[C@H]3C(=C)C(=O)O[C@@H]3[C@@H]12`, the Potency result is “inactive”.

Regarding `COc1cc(F)c(C(C)C)cc1-c1ccc(C(F)(F)F)cc1CN1C(=O)OC(c2cc(C(F)(F)F)cc(C(F)(F)F)c2)C1C` (stereo not given), the Potency result was “inactive”.

For the compound `C[C@H]1CC[C@@]2(OC1)O[C@H]1CC3[C@@H]4CC[C@@H]5C[C@@H](O[C@@H]6O[C@H](CO)[C@@H](O[C@@H]7O[C@H](CO[C@@H]8OC[C@@H](O)[C@H](O)[C@H]8O)[C@@H](O[C@@H]8O[C@H](CO)[C@H](O)[C@H](O)[C@H]8O)[C@H](O)[C@H]7O)[C@H](O)[C@H]6O)CC[C@]5(C)C4CC[C@]3(C)[C@H]1[C@@H]2C` (stereo not given in full), the outcome was “inactive [at 9.29 µM]”.

Turning to `CC1=CC2/C=C(\C)CCC(O)C/C=C/C(=O)OC23C(=O)NC(CC(C)C)C3C1C` (stereo not given), the Potency entry was “inactive”.

For `COc1ccc(-c2ccc3c(N4CCOCC4C)nc(N4CCOCC4C)nc3n2)cc1CO` (stereo not given), the Potency is 0.0731 µM (active).

Turning to `C=CCCN1CCC2(CC1)CN(C(=O)c1c(F)cccc1F)c1ccc(Cl)cc12`, the Potency result is “inactive”.

For the compound `CC(C)S(=O)(=O)c1ccc2nccc(Nc3ccc4scnc4c3)c2c1`, the Potency entry is “inactive”.

Consider `CNc1nc(Nc2ccc(C(=O)N3CCOCC3)cc2OC)nc2[nH]cc(Cl)c12`, for which the Potency was 7.31 µM (active).

For `C[C@@H]1O[C@@H](O[C@H]2[C@@H]3C=CO[C@@H](O[C@@H]4O[C@H](CO)[C@@H](O)[C@H](O)[C@H]4O)[C@@H]3[C@@]3(CO)O[C@@H]23)[C@H](O)[C@H](OC(=O)/C=C/c2ccccc2)[C@H]1O`, the Potency result is “inactive”.

`Nc1nc2c(nc(Br)n2[C@@H]2O[C@@H]3COP(=O)(O)O[C@H]3[C@H]2O)c(=O)[nH]1`: the Potency entry is “inactive”.

With `O=C(c1cc(Cc2n[nH]c(=O)c3ccccc23)ccc1F)N1CCCNCC1`, the Potency entry is “inactive”.

`CC(=O)Nc1nc(C)c(-c2nc(N3CCCC(O)C3)no2)s1` (stereo not given): the Potency was 13 µM (active).

As to `Cn1ncc(Cl)c1-c1cc(C(=O)N[C@H](CN)Cc2ccc(F)c(F)c2)oc1Cl`, the Potency is 11.6 µM (active).

In the case of `C=C1C(=O)OC2CC3(C)C(O)C(=O)C=C(C)C3CC12` (stereo not given), the Potency result was “inactive”.

Regarding `CC1=C(c2ccc(NC(=O)c3c(F)cccc3F)cc2)CN(c2nccs2)CC1`, the Potency result was “inactive”.

On to `N#Cc1cc(-c2ccnc(Nc3ccc(N4CCOCC4)cc3)n2)ccc1OC1CCOCC1`, for which the Potency was 13 µM (active).

`CC1(C)CCCC2(C)C1C(OC(=O)/C=C/C=C/C=O)C=C1COC(=O)C12O` (stereo not given): the Potency result was “inactive”.

In the case of `COc1ccc2[nH]c(=O)c3c(c2c1)OC(C)(C)C=C3`, the Potency entry is “inactive”.

With `COc1cc(C(C)=O)c(OC)c2c1OC(C)(C)C=C2`, the Potency entry is “inactive”.

As for `CC(=O)OC1C(O)CC2(C)C(CCC3(C)C2CC=C2C4C5(CCC(CO[C@@H]6O[C@H](CO)[C@@H](O)[C@H](O)[C@H]6O)(OC5=O)C4(C)O)C(O)CC23C)C1(C)C` (stereo not given in full), the Potency result is “inactive”.

With `C=C1C(=O)OC[C@@H]1C/C=C(\C)CC1CC(C)C(=O)O1` (stereo not given in full), the Potency entry was “inactive”.

Take `C=C1C(=O)O[C@@H]2/C=C(\CO)CC/C=C(\CO)[C@H](OC(C)=O)C(OC(=O)C(C)CC)C12` (stereo not given in full): the Potency entry is “inactive”.

In the case of `Nc1nc(OCc2cc(Br)cs2)c2[nH]cnc2n1`, the Potency result was “inactive”.

Consider `Cn1ncnc1[C@@H]1c2n[nH]c(=O)c3cc(F)cc(c23)N[C@H]1c1ccc(F)cc1`, for which the Potency result was “inactive”.

Turning to `C=CC(=O)Nc1cccc(Nc2nc(Nc3ccc(OCCOC)cc3)ncc2F)c1`, the Potency is 11.6 µM (active).

Regarding `Cc1nc(NC(=O)N2CCCC2C(N)=O)sc1-c1ccnc(C(C)(C)C(F)(F)F)c1` (stereo not given), the Potency was 23.1 µM (active).

For `COC(CCc1ccc(O)cc1)CC(=O)CCc1ccc(O)cc1` (stereo not given), the Potency entry is “inactive”.

As to `CN(CC1COCCO1)S(=O)(=O)Nc1ccc2ccc3ncc(-c4cnn(C)c4)cc3c(=O)c2c1` (stereo not given), the Potency is 11.6 µM (active).

For the compound `CC1OC(=O)C[C@@H]2C(C(=O)O)=CO[C@@H](O[C@H]3O[C@H](CO)[C@@H](O)[C@H](O)[C@H]3O)[C@H]12` (stereo not given in full), the Potency result was “inactive”.

`N#Cc1ccnc(Nc2cc(C3CCN(C4COC4)CC3)cc(N3CCC(F)(F)C3)n2)c1`: the Potency is 6.51 µM (active).

For `COc1cc(O)cc(/C=C/c2cccc(O)c2)c1`, the Potency entry is “inactive”.

For the compound `Cn1sc(=O)n(Cc2ccccc2)c1=O`, the Potency is 7.31 µM (active).

Turning to `CC(=O)O[C@@H]1CC[C@@]2(C)C(CC[C@]3(C)C2[C@H](O)C=C2[C@H]4[C@@H](C)[C@H](C)CC[C@]4(C)CC[C@]23C)[C@@]1(C)C(=O)O` (stereo not given in full), the Potency entry is “inactive”.

With `CC/C(C)=C/C(=O)OC1C(OC2(C)CCC3C(C4C(C)CCC42)C3(C)C)OC(C)C(O)C1O` (stereo not given), the Potency result was “inactive”.

Regarding `C/C(=N\N=C(N)N)c1cc(NC(=O)CCCCCCCCC(=O)Nc2cc(/C(C)=N/N=C(N)N)cc(/C(C)=N/N=C(N)N)c2)cc(/C(C)=N/N=C(N)N)c1`, the Potency was 14.6 µM (active).

On to `Cc1nc(C(=O)N2CCC[C@H]2Cc2nnc(-c3ccccc3)o2)c(-c2ccccc2F)s1`, for which the Potency result was “inactive”.

In the case of `C=C1C(=O)O[C@@H]2/C=C(\C)CC/C=C(/C=O)[C@H](OC)[C@@H](OC(=O)C(C)C)[C@@H]12`, the Potency entry is “inactive”.
